The source of these data is article PMC7862700, “An all-to-all approach to the identification of sequence-specific readers for epigenetic DNA modifications on cytosine”.

Holding throughout (test): DAPPL (digital affinity profiling via proximity ligation, sequencing); 10 mM Tris-HCl pH 7.5, 50 mM NaCl, 1 mM DTT, 4% glycerol, room temperature, 30 min; GST-TFs on glutathione beads, 16-mer random dsDNA library, 0.1% formaldehyde crosslink after washing; high values mean tight binding
Settings in all cases: protein: recombinant; tags: N-terminal GST; dsDNA, one strand shown

One assay deals with T1, FEV (Homo sapiens, UniProt Q99581 1-238).
T1 sequence: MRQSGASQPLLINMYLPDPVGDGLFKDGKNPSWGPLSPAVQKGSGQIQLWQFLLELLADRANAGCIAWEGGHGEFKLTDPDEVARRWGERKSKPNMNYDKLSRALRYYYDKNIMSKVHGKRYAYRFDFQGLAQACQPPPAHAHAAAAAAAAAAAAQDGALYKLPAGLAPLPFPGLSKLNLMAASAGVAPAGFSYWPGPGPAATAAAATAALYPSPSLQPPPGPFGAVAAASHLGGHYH
An outline of the steps:
(§1)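 Binding signal is given per hexamer as its read frequency for a factor divided by its frequency in the tag-only sample. GST-fused human transcription factors were expressed in yeast, captured on glutathione beads, barcoded with DNA and pooled with that sample, then incubated with 200 nmole of a 16-mer random double-stranded DNA library in Tris/NaCl/DTT/glycerol buffer for 30 min at room temperature. The pools were then washed, crosslinked, proximity-ligated, amplified by PCR and sequenced on an Illumina NextSeq500.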

A further assay deals with ETV5 (Homo sapiens, UniProt P41161 1-510). A digest of the protocol: as §1
Sequence of ETV5 (P41161 whole entry): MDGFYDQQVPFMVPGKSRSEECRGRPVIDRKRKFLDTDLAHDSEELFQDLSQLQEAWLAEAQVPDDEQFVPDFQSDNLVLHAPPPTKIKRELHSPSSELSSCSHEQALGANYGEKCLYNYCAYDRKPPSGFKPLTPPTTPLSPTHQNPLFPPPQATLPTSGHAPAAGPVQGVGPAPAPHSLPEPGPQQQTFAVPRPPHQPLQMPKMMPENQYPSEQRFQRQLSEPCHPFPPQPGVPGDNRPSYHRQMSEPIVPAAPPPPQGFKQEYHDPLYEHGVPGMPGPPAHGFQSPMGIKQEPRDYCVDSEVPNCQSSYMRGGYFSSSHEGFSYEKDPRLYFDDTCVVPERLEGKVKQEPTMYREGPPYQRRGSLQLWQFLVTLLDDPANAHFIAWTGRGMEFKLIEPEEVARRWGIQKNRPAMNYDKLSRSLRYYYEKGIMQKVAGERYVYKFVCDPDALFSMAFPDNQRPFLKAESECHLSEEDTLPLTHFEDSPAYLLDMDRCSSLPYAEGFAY
The target in a further assay is T2, SPIC (Homo sapiens, UniProt Q8N5J4 1-248).
T2 sequence: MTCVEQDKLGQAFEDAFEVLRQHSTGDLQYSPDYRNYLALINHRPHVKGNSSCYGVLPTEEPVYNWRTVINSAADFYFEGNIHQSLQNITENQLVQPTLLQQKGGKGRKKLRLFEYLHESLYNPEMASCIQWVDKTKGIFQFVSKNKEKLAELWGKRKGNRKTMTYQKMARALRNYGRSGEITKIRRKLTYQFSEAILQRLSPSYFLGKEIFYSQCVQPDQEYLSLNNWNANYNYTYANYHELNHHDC
A digest of the protocol: as §1

For the next assay, the target named is ELF4 (Homo sapiens, UniProt Q99607 1-663). A digest of the protocol: as §1
Sequence of ELF4 (Q99607 whole entry): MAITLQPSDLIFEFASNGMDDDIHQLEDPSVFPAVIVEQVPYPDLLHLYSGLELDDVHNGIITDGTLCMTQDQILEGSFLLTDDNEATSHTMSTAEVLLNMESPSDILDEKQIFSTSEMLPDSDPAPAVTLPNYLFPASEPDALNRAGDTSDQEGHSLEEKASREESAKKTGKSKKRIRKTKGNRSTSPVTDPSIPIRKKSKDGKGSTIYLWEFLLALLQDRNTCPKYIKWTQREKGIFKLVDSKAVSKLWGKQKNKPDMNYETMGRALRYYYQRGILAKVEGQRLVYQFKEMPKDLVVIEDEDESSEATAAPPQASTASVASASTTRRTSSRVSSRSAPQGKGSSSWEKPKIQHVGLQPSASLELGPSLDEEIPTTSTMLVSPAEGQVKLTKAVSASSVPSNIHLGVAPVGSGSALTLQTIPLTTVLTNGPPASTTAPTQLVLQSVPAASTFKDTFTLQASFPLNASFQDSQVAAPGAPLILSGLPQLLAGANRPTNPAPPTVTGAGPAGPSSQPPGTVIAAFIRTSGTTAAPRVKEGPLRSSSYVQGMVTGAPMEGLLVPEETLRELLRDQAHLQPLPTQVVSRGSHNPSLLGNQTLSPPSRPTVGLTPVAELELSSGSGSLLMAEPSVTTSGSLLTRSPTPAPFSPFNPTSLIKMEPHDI
In the next assay the target is T3, ELK4 (Homo sapiens, UniProt P28324-2 1-405).
T3 sequence: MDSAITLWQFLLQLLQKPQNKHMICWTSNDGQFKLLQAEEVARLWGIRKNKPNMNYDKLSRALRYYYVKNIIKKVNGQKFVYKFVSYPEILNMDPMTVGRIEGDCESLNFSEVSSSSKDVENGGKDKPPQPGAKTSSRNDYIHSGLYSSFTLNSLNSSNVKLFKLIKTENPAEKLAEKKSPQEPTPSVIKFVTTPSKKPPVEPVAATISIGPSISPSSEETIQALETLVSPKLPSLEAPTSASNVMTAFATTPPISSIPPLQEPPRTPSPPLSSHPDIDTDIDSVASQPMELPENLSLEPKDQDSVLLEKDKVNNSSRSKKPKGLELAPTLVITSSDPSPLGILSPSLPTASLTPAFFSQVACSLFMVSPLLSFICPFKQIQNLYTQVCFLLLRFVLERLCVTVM
A digest of the protocol:
as §1

The target of the next assay is T4, ETV2 (Homo sapiens, UniProt O00321 1-342).
T4 sequence: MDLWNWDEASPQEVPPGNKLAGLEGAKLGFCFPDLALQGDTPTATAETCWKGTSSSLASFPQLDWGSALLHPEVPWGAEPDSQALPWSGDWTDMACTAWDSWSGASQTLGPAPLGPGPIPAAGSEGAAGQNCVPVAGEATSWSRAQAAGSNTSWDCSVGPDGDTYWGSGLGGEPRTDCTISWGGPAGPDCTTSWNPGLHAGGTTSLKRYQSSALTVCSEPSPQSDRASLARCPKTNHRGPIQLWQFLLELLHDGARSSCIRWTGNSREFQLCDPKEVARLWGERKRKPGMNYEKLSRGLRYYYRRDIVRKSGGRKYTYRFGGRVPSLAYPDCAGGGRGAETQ
A digest of the protocol: as §1

For the next assay, the target named is T5, ELF3 (Homo sapiens, UniProt P78545 1-371).
T5 sequence: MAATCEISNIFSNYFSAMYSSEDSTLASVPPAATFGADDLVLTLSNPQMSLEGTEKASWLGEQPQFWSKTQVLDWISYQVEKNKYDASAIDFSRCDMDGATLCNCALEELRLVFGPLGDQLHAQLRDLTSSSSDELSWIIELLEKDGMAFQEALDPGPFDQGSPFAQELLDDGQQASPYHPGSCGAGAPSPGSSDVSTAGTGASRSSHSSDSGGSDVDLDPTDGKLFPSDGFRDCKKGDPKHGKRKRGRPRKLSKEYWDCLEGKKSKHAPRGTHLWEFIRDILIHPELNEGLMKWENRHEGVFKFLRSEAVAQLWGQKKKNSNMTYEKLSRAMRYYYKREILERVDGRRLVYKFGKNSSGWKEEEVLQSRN
A digest of the protocol: as §1

For a further assay, the target named is ETV1 (Homo sapiens, UniProt P50549 1-477). An outline of the steps:
as §1

Sequence of ETV1 (P50549 whole entry): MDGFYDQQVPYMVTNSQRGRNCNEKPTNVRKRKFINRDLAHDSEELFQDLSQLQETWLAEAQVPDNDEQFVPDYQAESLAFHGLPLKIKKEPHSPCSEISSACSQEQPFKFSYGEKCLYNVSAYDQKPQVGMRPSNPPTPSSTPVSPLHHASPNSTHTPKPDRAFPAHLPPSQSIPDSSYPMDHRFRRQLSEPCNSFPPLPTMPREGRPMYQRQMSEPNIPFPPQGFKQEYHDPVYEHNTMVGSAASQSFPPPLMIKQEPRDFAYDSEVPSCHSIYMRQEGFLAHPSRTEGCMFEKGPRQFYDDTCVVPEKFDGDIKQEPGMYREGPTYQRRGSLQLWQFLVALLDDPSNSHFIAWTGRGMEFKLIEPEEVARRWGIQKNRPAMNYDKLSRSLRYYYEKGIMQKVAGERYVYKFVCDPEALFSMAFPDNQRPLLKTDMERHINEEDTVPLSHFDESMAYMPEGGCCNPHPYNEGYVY

Take ACAACA: the binding signal with FEV was 1.2 fold enrichment (6-mer frequency, TF over GST control); in the assay with ETV5 it was 1.16 fold enrichment (6-mer frequency, TF over GST control); in the assay with SPIC, 1.13 fold enrichment (6-mer frequency, TF over GST control); with ELF4 it was 1.19 fold enrichment (6-mer frequency, TF over GST control); with ELK4, 1.14 fold enrichment (6-mer frequency, TF over GST control); in the assay with ETV2, 1.28 fold enrichment (6-mer frequency, TF over GST control). Moreover, the binding signal is 1.32 fold enrichment (6-mer frequency, TF over GST control) with ELF3 and 1.23 fold enrichment (6-mer frequency, TF over GST control) in the assay with ETV1.

Consider GGACAT, for which the binding signal is 1.56 fold enrichment (6-mer frequency, TF over GST control) with FEV; 1.18 fold enrichment (6-mer frequency, TF over GST control) with ETV5; 1.28 fold enrichment (6-mer frequency, TF over GST control) with SPIC; 1.11 fold enrichment (6-mer frequency, TF over GST control) with ELF4; 1.07 fold enrichment (6-mer frequency, TF over GST control) with ELK4; 1.16 fold enrichment (6-mer frequency, TF over GST control) with ETV2. The binding signal is 1.24 fold enrichment (6-mer frequency, TF over GST control) with ELF3 and 1.23 fold enrichment (6-mer frequency, TF over GST control) with ETV1.

With CGGTCT, the binding signal in the assay with FEV is 1.3 fold enrichment (6-mer frequency, TF over GST control); with ETV5, 1.25 fold enrichment (6-mer frequency, TF over GST control); in the assay with SPIC, 1.02 fold enrichment (6-mer frequency, TF over GST control); in the assay with ELF4, 1.18 fold enrichment (6-mer frequency, TF over GST control); with ELK4 it was 1.12 fold enrichment (6-mer frequency, TF over GST control); in the assay with ETV2, 1.24 fold enrichment (6-mer frequency, TF over GST control). Moreover, the binding signal with ELF3 is 1.29 fold enrichment (6-mer frequency, TF over GST control); with ETV1, 1.16 fold enrichment (6-mer frequency, TF over GST control).

With GCATCC, the binding signal is 1.73 fold enrichment (6-mer frequency, TF over GST control) with FEV; 1.68 fold enrichment (6-mer frequency, TF over GST control) in the assay with ETV5; 1.53 fold enrichment (6-mer frequency, TF over GST control) with SPIC; 1.43 fold enrichment (6-mer frequency, TF over GST control) in the assay with ELF4; 1.28 fold enrichment (6-mer frequency, TF over GST control) in the assay with ELK4; 1.39 fold enrichment (6-mer frequency, TF over GST control) in the assay with ETV2. Moreover, the binding signal in the assay with ELF3 was 1.53 fold enrichment (6-mer frequency, TF over GST control); with ETV1, 1.55 fold enrichment (6-mer frequency, TF over GST control).

Take GCCCTC: the binding signal with FEV was 1.18 fold enrichment (6-mer frequency, TF over GST control); with ETV5, 1.12 fold enrichment (6-mer frequency, TF over GST control); in the assay with SPIC, 1.26 fold enrichment (6-mer frequency, TF over GST control); with ELF4, 1.3 fold enrichment (6-mer frequency, TF over GST control); in the assay with ELK4 it was 1.1 fold enrichment (6-mer frequency, TF over GST control); in the assay with ETV2 it was 1.27 fold enrichment (6-mer frequency, TF over GST control). Further, the binding signal in the assay with ELF3 is 1.18 fold enrichment (6-mer frequency, TF over GST control); with ETV1 it was 1.18 fold enrichment (6-mer frequency, TF over GST control).

For ACAAAC, the binding signal was 1.15 fold enrichment (6-mer frequency, TF over GST control) with FEV; 1.08 fold enrichment (6-mer frequency, TF over GST control) with ETV5; 1.11 fold enrichment (6-mer frequency, TF over GST control) with SPIC; 1.12 fold enrichment (6-mer frequency, TF over GST control) with ELF4; 1.08 fold enrichment (6-mer frequency, TF over GST control) with ELK4; 1.24 fold enrichment (6-mer frequency, TF over GST control) with ETV2. The binding signal with ELF3 is 1.12 fold enrichment (6-mer frequency, TF over GST control); with ETV1, 1.12 fold enrichment (6-mer frequency, TF over GST control).

In the case of CAACAC, the binding signal is 1.11 fold enrichment (6-mer frequency, TF over GST control) with FEV; 1.07 fold enrichment (6-mer frequency, TF over GST control) with ETV5; 1.08 fold enrichment (6-mer frequency, TF over GST control) with SPIC; 1.14 fold enrichment (6-mer frequency, TF over GST control) with ELF4; 1.2 fold enrichment (6-mer frequency, TF over GST control) with ELK4; 1.08 fold enrichment (6-mer frequency, TF over GST control) with ETV2. For the same sequence, the binding signal with ELF3 was 1.09 fold enrichment (6-mer frequency, TF over GST control); with ETV1 it was 1.11 fold enrichment (6-mer frequency, TF over GST control).
